Measured values published in PubChem BioAssay.
The source made the active and inactive calls.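 How the source made its calls, unless noted: active means NADPH fluorescence slope more negative than the mean of all samples by about 3 SD, 99.7% confidence; inactive means the rest.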

How the values were obtained:
[1] = inhibitors of TNFa-induced NFkB p65 translocation, primary screen, imaging, HUVEC, MLSMR starter and 10KST1 sets (AID 438;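 active means inhibition above 20% together with a positive visual image hit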;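 further: compound added about 3h40 before a 20 min TNFalpha stimulation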;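 on inhibition: signal is the nuclear over cytoplasmic p65 intensity ratio per well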); settings: HUVEC TNFa-induced p65 nuclear translocation; cell count: measured here: nuclei count (cytotoxicity indicator), at 2.08 µM; inhibition: at 2 µM, stronger effect = higher value, 0% TNFa-plus-vehicle, 100% no-TNFa wells
[2] = reduction of polyQ htt aggregates in cells – imaging, exon1htt(103Q)mCFP cells, high-content imaging, primary screen (AID 483;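 active means visual image review flags a hit and inhibition of aggregation exceeds 20%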;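 further: compound exposure lasted 3 days before fixation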;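 on nuclei count: percent of the per-plate median nuclei count of sample wells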); settings: exon1htt(103Q)mCFP cell line, aggregate imaging, at 2 µM; inhibition of aggregation: stronger effect = higher value; nuclei count: measured here: cell count, toxicity
[3] = endothelial E-selectin expression blockers – imaging, HUVEC, immunofluorescence, MLSMR starter and 10KST1 sets, primary screen (AID 487;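 active means visually confirmed hit in the image check and inhibition above 20%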;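 on inhibition: signal is fraction of cell area covered by stained E-selectin grains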;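 on nuclei count: 100% = median nuclei count of all wells on the same plate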); settings: HUVEC TNFalpha-induced E-selectin immunofluorescence imaging, at 2 µM; inhibition: stronger effect = higher value; nuclei count: measured here: cell number, toxicity
[4] = target: Voltage-gated potassium channel subunit beta-2 (Rattus norvegicus) (UniProt P62483); test: inhibitors of rat Kvbeta2 reductase activity – biochemical, NADPH fluorescence, primary screen (AID 622;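 active means fluorescence slope higher than the sample average by over 3 SD, cut at about -0.22 in these data, passing the limit was not always enough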;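 further: slope of raw intensity against log time taken from 70 to 1610 s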); settings: recombinant KvBeta, 4-cyanobenzaldehyde reduction, at 10 µM, stronger effect = higher value
Sequence of Voltage-gated potassium channel subunit beta-2 (Rattus norvegicus) (P62483 whole entry, looked up): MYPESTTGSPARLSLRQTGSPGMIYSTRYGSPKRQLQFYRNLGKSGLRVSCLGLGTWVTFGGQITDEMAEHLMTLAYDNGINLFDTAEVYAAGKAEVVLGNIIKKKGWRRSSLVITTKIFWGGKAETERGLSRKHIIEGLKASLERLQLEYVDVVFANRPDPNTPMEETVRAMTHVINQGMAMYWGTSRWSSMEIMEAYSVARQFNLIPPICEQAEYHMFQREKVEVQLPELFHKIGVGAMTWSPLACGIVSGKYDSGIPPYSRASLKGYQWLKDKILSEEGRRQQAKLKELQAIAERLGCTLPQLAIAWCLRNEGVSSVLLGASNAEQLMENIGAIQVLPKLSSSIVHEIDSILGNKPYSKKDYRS

[5] = target: Voltage-gated potassium channel subunit beta-2 (Rattus norvegicus) (UniProt P62483); test: enhancers of rat Kvbeta2 NADPH turnover – biochemical, NADPH fluorescence, primary screen (AID 623); settings: Recombinant KvBeta, NADPH fluorescence decrease slope, 10 min; at 10 µM; stronger effect = lower value;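 further: fluorescence intensity change per second fitted from 20 to 320 s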
[6] = target: Alpha-2C adrenergic receptor (Homo sapiens) (UniProt P18825); test: compounds altering alpha2C-coupled GIRK flux – cell-based, HEK293 alpha2C/GIRK1/2, thallium flux, primary screen (AID 624;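 active means fluorescence slope after compound addition differing from the mean of all screened samples at 99.7% confidence, in either direction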;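 further: slope of fluorescence ratio to pre-addition baseline per second over 15 to 24 s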); settings: thallium flux BTC fluorescence, at 10 µM, actives lie on both sides
Sequence of Alpha-2C adrenergic receptor (Homo sapiens) (P18825 whole entry, looked up): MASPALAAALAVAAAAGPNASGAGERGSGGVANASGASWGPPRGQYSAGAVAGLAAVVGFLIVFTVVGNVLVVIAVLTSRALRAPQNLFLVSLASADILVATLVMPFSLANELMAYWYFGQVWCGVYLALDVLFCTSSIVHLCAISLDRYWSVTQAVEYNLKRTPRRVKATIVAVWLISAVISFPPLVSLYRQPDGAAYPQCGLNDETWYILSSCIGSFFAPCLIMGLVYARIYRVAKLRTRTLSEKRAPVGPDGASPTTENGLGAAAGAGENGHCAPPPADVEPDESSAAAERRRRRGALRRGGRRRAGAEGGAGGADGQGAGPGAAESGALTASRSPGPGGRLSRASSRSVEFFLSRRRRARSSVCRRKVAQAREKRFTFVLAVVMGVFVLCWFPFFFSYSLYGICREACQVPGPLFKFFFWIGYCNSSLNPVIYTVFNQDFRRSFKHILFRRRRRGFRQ

[7] = blockers of RIG-like receptor reporter activation – cell-based, Sendai virus stimulus, luciferase, 10K MLSCN set, TLR/RLR signaling modifier project, primary screen (AID 602276;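 active means inhibition at or above 50% at 10 µM; inactive means inhibition below 50%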;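 further: firefly luciferase from ISG56 promoter only with Renilla not read in this screen; 0% = Sendai virus plus DMSO and 100% = medium plus DMSO without virus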); settings: HEK293 RL24 IRF3 luciferase reporter, at 10 µM, stronger effect = higher value
[8] = TLR3 IRF3 reporter activation blockers – cell-based, poly I:C stimulus, luciferase, 10K MLSCN set, primary screen (AID 602277;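 active means inhibition of the reporter signal at or above 50%; inactive means inhibition below 50%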); settings: HEK293-TLR3 RL24 IRF3 luciferase reporter, at 10 µM, stronger effect = higher value

CCn1c(SCC(=O)c2ccc(F)cc2)nnc1-c1ccoc1C
cell count [1]: 423
inhibition [1]: -19.4% (inactive)
inhibition of aggregation [2]: -1.3% (inactive)
nuclei count [2]: 78%
inhibition [3]: -50.4% (inactive)
nuclei count [3]: 103%
fluorescence slope [4]: -0.607 (inactive)
NADPH fluorescence slope [5]: 1.4e-05 (inactive)
slope [6]: 0.00696 (inactive)
inhibition [7]: 6.99% (inactive)
inhibition [8]: 11.7% (inactive)

Cc1nc(NCc2ccco2)c2oc3ccccc3c2n1
cell count [1]: 337
inhibition [1]: 15% (inactive)
inhibition of aggregation [2]: -4.3% (inactive)
nuclei count [2]: 94.4%
inhibition [3]: 19.5% (inactive)
nuclei count [3]: 96.4%
fluorescence slope [4]: -0.389 (inactive)
NADPH fluorescence slope [5]: -1.9e-05 (inactive)
slope [6]: 0.00599 (inactive)
inhibition [7]: 3.36% (inactive)
inhibition [8]: -32.5% (inactive)

COC(=O)c1cc(-c2ccccc2)sc1NC(=O)c1cc(C)on1
cell count [1]: 365
inhibition [1]: -2.2% (inactive)
inhibition of aggregation [2]: -13.8% (inactive)
nuclei count [2]: 104%
inhibition [3]: -21.2% (inactive)
nuclei count [3]: 111%
fluorescence slope [4]: -0.342 (inactive)
NADPH fluorescence slope [5]: -1.3e-05 (inactive)
slope [6]: 0.00783 (inactive)
inhibition [7]: -14.9% (inactive)
inhibition [8]: -8.07% (inactive)

CCOC(=O)C1CCCN(c2c(NCc3ccco3)c(=O)c2=O)C1 (configuration not stated)
cell count [1]: 614
inhibition [1]: -7.3% (inactive)
inhibition of aggregation [2]: -5.7% (inactive)
nuclei count [2]: 99.7%
inhibition [3]: -52.6% (inactive)
nuclei count [3]: 128%
fluorescence slope [4]: -0.531 (inactive)
NADPH fluorescence slope [5]: -1.5e-05 (inactive)
slope [6]: 0.00732 (inactive)
inhibition [7]: -5.89% (inactive)
inhibition [8]: 16.5% (inactive)

Cn1c(SCCN2CCCCC2)nnc1-c1ccccc1Br
cell count [1]: 493
inhibition [1]: 4.4% (inactive)
inhibition of aggregation [2]: 1.1% (inactive)
nuclei count [2]: 70.5%
inhibition [3]: -13.3% (inactive)
nuclei count [3]: 98.3%
fluorescence slope [4]: -0.509 (inactive)
NADPH fluorescence slope [5]: -3.5e-05 (inactive)
slope [6]: 0.00556 (inactive)
inhibition [7]: 13.4% (inactive)
inhibition [8]: 13.7% (inactive)

CC(=O)N1CCN(C(=O)COc2ccc(Br)cc2)CC1
cell count [1]: 518
inhibition [1]: -6.3% (inactive)
inhibition of aggregation [2]: -1.5% (inactive)
nuclei count [2]: 93.7%
inhibition [3]: -21.9% (inactive)
nuclei count [3]: 139%
fluorescence slope [4]: -0.592 (inactive)
NADPH fluorescence slope [5]: -5.6e-05 (inactive)
slope [6]: 0.00597 (inactive)
inhibition [7]: 5.88% (inactive)
inhibition [8]: 13.4% (inactive)

CC(C)CN(C(=O)c1ccc(=O)n(C)n1)c1nc2ccccc2s1
cell count [1]: 369
inhibition [1]: 4.8% (inactive)
inhibition of aggregation [2]: -17.5% (inactive)
nuclei count [2]: 93.5%
inhibition [3]: -5.9% (inactive)
nuclei count [3]: 112%
fluorescence slope [4]: -0.332 (inactive)
NADPH fluorescence slope [5]: -7.5e-05 (inactive)
slope [6]: 0.00541 (inactive)
inhibition [7]: -18.6% (inactive)
inhibition [8]: -44.4% (inactive)
